Data on 8 molecules can be found in PubChem BioAssay (NCATS).

For assay [1], the target named is Glucocorticoid receptor (Homo sapiens) (UniProt P04150). Kind of assay: qHTS assay for small molecule agonists of glucocorticoid receptor signaling (AID 588532; active = well fitted curve in the direction sought with a large enough effect in the signal ratio, with a control signal flat; the % refers to the signal ratio;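 note: 100% = dexamethasone at 0.1 µM and 0% = DMSO only wells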). Conditions: HeLa MMTV-bla, beta-lactamase ratio, agonist, 18 h; stronger effect = higher value; percent of dexamethasone control, DMSO zero. The method, boiled down:
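Cells were plated and rested 3-5 h at 37 C, compounds were added in titration and incubated 18 h, then CCF4 substrate was loaded for 2 h at RT before reading blue/green fluorescence. EC50 came from Hill-equation fitting.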

Assay [2] has the same target. Kind of assay: qHTS assay for small molecule antagonists of glucocorticoid receptor signaling (AID 588533; active = well fitted inhibition curve with a large enough effect in the signal ratio, with a control signal flat, not every such curve was filed as active; the % refers to the signal ratio; note: % is set by controls: 0 for no effect and ±100 for the full control effect). Conditions: HeLa MMTV-bla, GRE beta-lactamase ratio, antagonist mode, 18 h; series mostly up to 76.8 µM. The method, boiled down: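 Antagonist-mode qHTS: compound titrations added to GRE-bla HeLa cells, then dexamethasone 2 nM final; 18 h, 37 C. CCF4 FRET fluorescence normalized to dexamethasone and DMSO; IC50 from Hill fit.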
On the technique in general: qHTS replaces the single test concentration by a dilution series.

The nature of assay [3]: qHTS assay for small molecule antagonists of peroxisome proliferator-activated receptor delta signaling (AID 588535; active = well fitted inhibition curve with a large enough effect in the signal ratio, with a control signal flat, not every such curve was filed as active; the % refers to the signal ratio; note: potency is the fitted concentration of half-maximal effect;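 for max response: cells co-treated with a PPAR-delta agonist as stimulator during compound exposure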). The following applies: HEK293T PPARd-UAS-bla, beta-lactamase FRET ratio, 18 h; 460 nm channel. An outline of the steps:
(§1)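 Beta-lactamase reporter read-out (405 nm excitation, 460/530 nm emission) after CCF4 loading for 2 hrs at RT. HEK293T PPAR-delta-UAS-bla cells, 2% charcoal/dextran FBS, compounds for 18 hrs at 37 C. Hill fit gave IC50 and efficacy.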

In assay [4] the target is Peroxisome proliferator-activated receptor delta (Homo sapiens) (UniProt Q03181). The description is as above. The following applies: HEK293T PPARd-UAS-bla, beta-lactamase FRET ratio, 18 h; series mostly up to 76.7 µM. The method, boiled down:
as §1

Assay [5] has as its target Peroxisome proliferator-activated receptor gamma (Homo sapiens) (UniProt P37231). Kind of assay: qHTS assay for small molecule agonists of peroxisome proliferator-activated receptor gamma signaling (AID 588536; active = well fitted curve in the direction sought with a large enough effect in the signal ratio, with a control signal flat, not every such curve was filed as active; the % refers to the signal ratio;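 note: 0% = DMSO basal wells and 100% = rosiglitazone at 2 µM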). The following applies: HEK293 PPARg-UAS-bla, beta-lactamase ratio, 16 h, percent of rosiglitazone response, DMSO as zero; series mostly up to 76.7 µM. The method, boiled down:
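Cells were plated and held 6–6.5 h at 37 C, then compounds were added as a titration series. After a further 16 h, CCF4 dye was loaded for 2 h at room temperature and emission at 460/530 nm recorded.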

Assay [6] has as its target Vitamin D3 receptor (Homo sapiens) (UniProt P11473). Description: qHTS assay for small molecule antagonists of vitamin D receptor signaling (AID 588541).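 Note: receptor activated by calcitriol during compound treatment; % is set by controls: 0 for no effect and ±100 for the full control effect.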 Conditions: HEK293T VDR-UAS-bla, beta-lactamase ratio, antagonist mode; series mostly up to 76.7 µM. The method, boiled down:
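VDR-UAS-bla HEK293T cells in 2% charcoal-stripped FBS were stimulated with 1-alpha,25-dihydroxyvitamin D3 (3 nM final) plus compound for 16 h at 37 C. The beta-lactamase CCF4 readout was normalized to 50 nM agonist and DMSO, and Hill fits gave IC50.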

Assay [7] shares this target. Description: qHTS assay for small molecule agonists of vitamin D receptor signaling (AID 588543).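 Note: 0% = DMSO basal and 100% = reference agonist control.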 Conditions: HEK293T VDR-UAS-bla, beta-lactamase ratio, 16 h; series mostly up to 76.8 µM. An outline of the steps:
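Reporter cells (HEK293T, VDR-UAS-bla) were seeded in medium with 2% charcoal-stripped serum and incubated 5 h, then compounds in concentration series were added for 16 h at 37 °C. Stimulation was scaled between DMSO basal and 50 nM 1α,25-dihydroxyvitamin D3.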

The nature of assay [8]: qHTS assay for small molecule agonists of retinoid X receptor alpha signaling (AID 588544).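 For activation: 0% = DMSO basal wells and 100% = reference agonist.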 Conditions: HEK293T RXRa-UAS-bla, beta-lactamase reporter, 18 h; 530 nm emission.
For assay [9], the target named is Retinoic acid receptor RXR-alpha (Homo sapiens) (UniProt P19793). The assay is described as above. The following applies: HEK293T RXRa-UAS-bla, beta-lactamase reporter, 18 h; series mostly up to 76.7 µM.
Chain of Retinoic acid receptor RXR-alpha (Homo sapiens) (P19793 whole entry, looked up): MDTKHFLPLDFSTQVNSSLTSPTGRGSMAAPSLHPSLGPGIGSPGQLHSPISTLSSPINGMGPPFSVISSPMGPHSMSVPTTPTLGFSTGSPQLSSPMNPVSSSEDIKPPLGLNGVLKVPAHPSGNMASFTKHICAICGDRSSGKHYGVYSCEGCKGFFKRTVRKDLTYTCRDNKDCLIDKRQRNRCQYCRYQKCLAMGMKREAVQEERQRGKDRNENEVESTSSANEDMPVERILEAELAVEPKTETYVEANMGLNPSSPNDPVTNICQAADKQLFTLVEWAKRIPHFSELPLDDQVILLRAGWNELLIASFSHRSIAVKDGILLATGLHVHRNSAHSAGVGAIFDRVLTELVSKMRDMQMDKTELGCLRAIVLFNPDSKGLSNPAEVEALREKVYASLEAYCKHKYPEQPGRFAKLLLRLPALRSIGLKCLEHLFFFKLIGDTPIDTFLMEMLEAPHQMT
Assay [10] can be described thus: qHTS assay for small molecule antagonists of retinoid X receptor alpha signaling (AID 588546; active = well fitted inhibition curve with a large enough effect in the signal ratio, with a control signal flat, not every such curve was filed as active; the % refers to the signal ratio;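 note: cells stimulated with 9-cis-retinoic acid as agonist; % is set by controls: 0 for no effect and ±100 for the full control effect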). The following applies: HEK293T RXRa-UAS-bla, beta-lactamase ratio, antagonist mode; measured here: W530 green channel, cytotoxicity proxy. The method, boiled down: (§2)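 Beta-lactamase reporter inhibition, read as CCF4 fluorescence ratio (ex 405, em 460/530 nm) after 2 h at RT. HEK293T UAS-bla cells, 2500/well, were stimulated with 9-cis-RA at 500 or 100 nM final alongside test compound for 18 h at 37 C.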

In assay [11] the target is Retinoic acid receptor RXR-alpha (Homo sapiens) (UniProt P19793). Described as above. Conditions: HEK293T RXRa-UAS-bla, beta-lactamase ratio, antagonist mode. An outline of the steps: as §2
Assay [12] has as its target Voltage-gated inwardly rectifying potassium channel KCNH2 (Homo sapiens) (UniProt Q12809). Description: qHTS Assay for Small Molecule Inhibitors of the Human hERG Channel Activity (AID 588834; active = well fitted inhibition curve with a large enough effect;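 note: top concentration of the series differs between compounds; % is set by controls: 0 for no effect and ±100 for the full control effect; lower thallium flux fluorescence means stronger hERG block; nearly all actives have a fitted effect of over 50% in size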). The following applies: U2OS BacMam hERG, FluxOR thallium flux fluorescence; series mostly up to 92.2 µM. The method, boiled down:
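Step 1: BacMam hERG transduction of U2OS, 4 hrs RT. Step 2: overnight 37 °C, plate 2000 cells/well, 4 hr. Step 3: FluxOR load, compound 10 min, stimulate, read fluorescence.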

Assay [13] can be described thus: qHTS assay for small molecule agonists of the antioxidant response element (ARE) signaling pathway (AID 651741; active = well fitted activation curve with a large enough effect in the signal ratio; the % refers to the signal ratio; note: potency is the fitted concentration of half-maximal effect; for activation: % of control where 0% means no effect). Conditions: HepG2 ARE-bla reporter, beta-lactamase FRET ratio, 16 h; series mostly up to 96 µM. The method, boiled down:
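HepG2 ARE-bla reporter cells, 2,000/well; 5 h settle at 37 C/5% CO2; compound pin transfer (23 nL, DMSO); 16 h at 37 C; LiveBLAzer B/G FRET substrate, 2 h RT; fluorescence intensity read.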

Assay [14] in a line: qHTS assay for small molecule activators of the p53 signaling pathway (AID 651743; active = well fitted activation curve with a large enough effect in the signal ratio, not every such curve was filed as active; the % refers to the signal ratio; note: % of control where 0% means no effect). The following applies: HCT-116 p53RE-bla, beta-lactamase FRET ratio, 16 h; stronger effect = higher value. The method, boiled down:
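Reporter: beta-lactamase driven by p53 response elements, stably integrated in HCT-116 cells. Cells seeded at 4,000/well, 5 h preincubation, compound (DMSO) 16 h at 37 C; B/G FRET substrate 2 h RT; fluorescence intensity read.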

Assay [15] is described as follows: qHTS assay for small molecule activators of the nuclear factor-kappa B (NF-kB) signaling pathway (AID 651749; active = well fitted activation curve with a large enough effect in the signal ratio; the % refers to the signal ratio; note: % of control where 0% means no effect). The following applies: NF-kB-bla ME-180 cells, beta-lactamase FRET ratio, 16 h; stronger effect = higher value. An outline of the steps: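 NF-kB-bla ME-180 cells, 2,000/well; 23 nL compound or DMSO pinned; 16 hr, 37C/5% CO2; beta-lactamase FRET read-out.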
For assay [16], the target named is Thyroid hormone receptor beta (Homo sapiens) (UniProt P10828). Description: qHTS assay for small molecule agonists of thyroid hormone receptor beta signaling (AID 588545). Conditions: TR-UAS-bla GripTite HEK 293, beta-lactamase ratio, agonist mode, 18 h, percent of T3 response, DMSO as zero; series mostly up to 76.7 µM. The method, boiled down:
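Agonist activity was read as beta-lactamase CCF4 fluorescence (405 ex, 460/530 em), scaled between DMSO (0%) and 10 nM T3 (100%), then Hill-fitted for EC50 and efficacy. HEK 293 TR-UAS-bla cells in 2% charcoal/dextran FBS medium were exposed 18 h at 37 C.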

Assay [17] shares this target. Kind of assay: qHTS assay for small molecule antagonists of thyroid hormone receptor beta signaling (AID 588547; active = well fitted inhibition curve with a large enough effect in the signal ratio, with a control signal flat, not every such curve was filed as active; the % refers to the signal ratio;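 note: cells stimulated with 0.4 nM T3 agonist during compound exposure; % is set by controls: 0 for no effect and ±100 for the full control effect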). Conditions: TR-UAS-bla HEK293, beta-lactamase ratio, antagonist mode, 18 h. An outline of the steps: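 TR-UAS-bla GripTite HEK293 cells in 2% charcoal/dextran FBS medium; compounds 0.59 nM to 92 uM with T3 at 0.4nM final, 18 h at 37 C. Beta-lactamase read by CCF4 fluorescence (460/530 nm); Hill fits gave IC50 and efficacy.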

The target of assay [18] is Peroxisome proliferator-activated receptor gamma (Homo sapiens) (UniProt P37231). Kind of assay: qHTS assay for small molecule antagonists of peroxisome proliferator-activated receptor gamma signaling (AID 588537; active = well fitted inhibition curve with a large enough effect in the signal ratio, with a control signal flat, not every such curve was filed as active; the % refers to the signal ratio;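 note: reporter cells co-stimulated with 50 nM rosiglitazone agonist during compound treatment; % of control where 0% means no effect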). Conditions: HEK293 PPARg-UAS-bla, beta-lactamase ratio, antagonist mode; series mostly up to 76.8 µM. An outline of the steps:
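Read-out: CCF4 fluorescence (ex 405, em 460/530 nm) after 2 h at RT. Cells were HEK293 carrying a UAS-bla reporter and treated 16 h at 37 C with compound plus rosiglitazone (50 nM final). Normalized to rosiglitazone and DMSO.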

Inconclusive results are not listed. Calls of active or inactive are those of the source. Unless noted, calls come from the whole dose curve.

Chain of Vitamin D3 receptor (Homo sapiens) (P11473 whole entry, looked up): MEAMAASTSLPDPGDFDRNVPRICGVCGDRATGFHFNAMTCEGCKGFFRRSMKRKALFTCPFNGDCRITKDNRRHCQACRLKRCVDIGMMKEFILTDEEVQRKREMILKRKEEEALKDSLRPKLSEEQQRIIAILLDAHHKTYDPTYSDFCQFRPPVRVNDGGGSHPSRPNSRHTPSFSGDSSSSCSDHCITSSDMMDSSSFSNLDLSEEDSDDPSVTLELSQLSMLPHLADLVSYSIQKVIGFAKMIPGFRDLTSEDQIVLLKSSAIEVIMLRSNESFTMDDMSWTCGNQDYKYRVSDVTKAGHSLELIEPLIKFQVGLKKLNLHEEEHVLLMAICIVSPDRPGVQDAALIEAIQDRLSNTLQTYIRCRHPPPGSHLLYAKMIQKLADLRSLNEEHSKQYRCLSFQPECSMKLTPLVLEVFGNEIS
Chain of Thyroid hormone receptor beta (Homo sapiens) (P10828 whole entry, looked up): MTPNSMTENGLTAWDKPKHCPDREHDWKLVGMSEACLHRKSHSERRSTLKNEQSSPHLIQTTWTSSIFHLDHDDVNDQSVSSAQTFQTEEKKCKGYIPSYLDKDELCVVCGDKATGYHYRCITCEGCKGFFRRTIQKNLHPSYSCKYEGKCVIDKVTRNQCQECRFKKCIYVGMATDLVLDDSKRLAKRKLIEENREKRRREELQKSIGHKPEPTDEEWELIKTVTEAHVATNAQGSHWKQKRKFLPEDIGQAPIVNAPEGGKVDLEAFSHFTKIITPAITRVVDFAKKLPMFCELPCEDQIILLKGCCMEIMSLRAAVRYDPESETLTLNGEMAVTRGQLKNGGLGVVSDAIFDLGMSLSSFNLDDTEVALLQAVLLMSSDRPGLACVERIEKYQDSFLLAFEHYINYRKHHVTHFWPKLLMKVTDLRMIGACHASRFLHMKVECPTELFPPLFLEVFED
Chain of Voltage-gated inwardly rectifying potassium channel KCNH2 (Homo sapiens) (Q12809 whole entry, looked up): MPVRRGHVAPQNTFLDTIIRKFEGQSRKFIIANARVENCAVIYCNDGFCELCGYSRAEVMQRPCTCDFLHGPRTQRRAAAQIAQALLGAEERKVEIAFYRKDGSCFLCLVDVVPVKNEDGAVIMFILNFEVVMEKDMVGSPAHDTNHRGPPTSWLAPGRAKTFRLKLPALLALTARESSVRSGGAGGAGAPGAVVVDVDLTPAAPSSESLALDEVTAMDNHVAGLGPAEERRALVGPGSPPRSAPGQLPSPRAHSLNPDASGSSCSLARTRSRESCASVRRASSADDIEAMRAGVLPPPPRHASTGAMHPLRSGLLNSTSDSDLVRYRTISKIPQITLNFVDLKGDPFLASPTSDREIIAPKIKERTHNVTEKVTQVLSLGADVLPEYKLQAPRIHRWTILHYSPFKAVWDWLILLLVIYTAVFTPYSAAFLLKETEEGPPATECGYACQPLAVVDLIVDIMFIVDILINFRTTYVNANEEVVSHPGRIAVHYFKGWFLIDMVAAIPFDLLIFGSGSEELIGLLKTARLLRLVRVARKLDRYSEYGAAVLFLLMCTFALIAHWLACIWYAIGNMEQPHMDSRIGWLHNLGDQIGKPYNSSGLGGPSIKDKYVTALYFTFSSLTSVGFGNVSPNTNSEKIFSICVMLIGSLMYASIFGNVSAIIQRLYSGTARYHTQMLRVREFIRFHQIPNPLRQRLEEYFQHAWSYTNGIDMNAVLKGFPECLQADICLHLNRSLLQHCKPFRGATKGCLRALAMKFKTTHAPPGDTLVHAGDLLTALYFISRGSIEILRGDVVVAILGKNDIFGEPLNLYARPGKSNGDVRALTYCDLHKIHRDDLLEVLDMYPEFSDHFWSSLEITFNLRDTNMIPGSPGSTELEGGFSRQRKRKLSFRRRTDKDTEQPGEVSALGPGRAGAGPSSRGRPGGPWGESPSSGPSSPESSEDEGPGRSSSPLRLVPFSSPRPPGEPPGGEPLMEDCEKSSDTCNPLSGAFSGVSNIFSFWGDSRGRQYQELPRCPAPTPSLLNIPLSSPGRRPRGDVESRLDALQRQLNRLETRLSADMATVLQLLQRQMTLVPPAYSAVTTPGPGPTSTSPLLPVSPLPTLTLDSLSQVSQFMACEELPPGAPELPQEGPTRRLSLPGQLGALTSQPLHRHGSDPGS
Chain of Glucocorticoid receptor (Homo sapiens) (P04150 whole entry, looked up): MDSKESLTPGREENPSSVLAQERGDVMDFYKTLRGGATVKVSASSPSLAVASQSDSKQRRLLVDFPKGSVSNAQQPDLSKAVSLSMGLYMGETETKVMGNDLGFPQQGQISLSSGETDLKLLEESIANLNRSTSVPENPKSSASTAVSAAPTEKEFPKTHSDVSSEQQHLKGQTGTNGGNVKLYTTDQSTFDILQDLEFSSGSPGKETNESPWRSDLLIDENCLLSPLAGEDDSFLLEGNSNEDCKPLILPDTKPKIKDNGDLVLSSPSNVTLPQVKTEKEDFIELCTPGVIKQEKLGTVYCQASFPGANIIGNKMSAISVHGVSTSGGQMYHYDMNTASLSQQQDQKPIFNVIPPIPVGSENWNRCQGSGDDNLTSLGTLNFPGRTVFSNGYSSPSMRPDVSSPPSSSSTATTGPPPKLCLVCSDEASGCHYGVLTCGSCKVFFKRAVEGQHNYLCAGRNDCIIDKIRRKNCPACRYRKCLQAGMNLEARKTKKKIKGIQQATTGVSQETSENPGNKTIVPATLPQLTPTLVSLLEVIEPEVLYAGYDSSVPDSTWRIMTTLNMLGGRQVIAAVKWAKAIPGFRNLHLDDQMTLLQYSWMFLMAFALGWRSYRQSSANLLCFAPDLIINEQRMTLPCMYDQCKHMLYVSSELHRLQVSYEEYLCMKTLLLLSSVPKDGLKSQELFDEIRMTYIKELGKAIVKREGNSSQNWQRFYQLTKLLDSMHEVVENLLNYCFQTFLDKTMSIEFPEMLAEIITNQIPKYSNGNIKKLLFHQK
Chain of Peroxisome proliferator-activated receptor gamma (Homo sapiens) (P37231 whole entry, looked up): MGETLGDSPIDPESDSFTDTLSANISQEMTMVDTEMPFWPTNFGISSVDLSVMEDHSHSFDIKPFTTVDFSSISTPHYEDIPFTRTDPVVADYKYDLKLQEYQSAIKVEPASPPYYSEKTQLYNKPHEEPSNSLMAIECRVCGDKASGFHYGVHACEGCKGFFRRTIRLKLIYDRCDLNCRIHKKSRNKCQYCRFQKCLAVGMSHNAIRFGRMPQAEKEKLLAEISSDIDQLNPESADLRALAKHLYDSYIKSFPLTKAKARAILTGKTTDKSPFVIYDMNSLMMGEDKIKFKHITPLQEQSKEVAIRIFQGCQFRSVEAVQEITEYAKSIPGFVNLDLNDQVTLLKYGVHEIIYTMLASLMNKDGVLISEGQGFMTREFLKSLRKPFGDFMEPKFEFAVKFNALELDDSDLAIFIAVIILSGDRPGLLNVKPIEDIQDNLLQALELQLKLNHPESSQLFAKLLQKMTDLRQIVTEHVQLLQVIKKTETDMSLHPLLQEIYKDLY
Chain of Peroxisome proliferator-activated receptor delta (Homo sapiens) (Q03181 whole entry, looked up): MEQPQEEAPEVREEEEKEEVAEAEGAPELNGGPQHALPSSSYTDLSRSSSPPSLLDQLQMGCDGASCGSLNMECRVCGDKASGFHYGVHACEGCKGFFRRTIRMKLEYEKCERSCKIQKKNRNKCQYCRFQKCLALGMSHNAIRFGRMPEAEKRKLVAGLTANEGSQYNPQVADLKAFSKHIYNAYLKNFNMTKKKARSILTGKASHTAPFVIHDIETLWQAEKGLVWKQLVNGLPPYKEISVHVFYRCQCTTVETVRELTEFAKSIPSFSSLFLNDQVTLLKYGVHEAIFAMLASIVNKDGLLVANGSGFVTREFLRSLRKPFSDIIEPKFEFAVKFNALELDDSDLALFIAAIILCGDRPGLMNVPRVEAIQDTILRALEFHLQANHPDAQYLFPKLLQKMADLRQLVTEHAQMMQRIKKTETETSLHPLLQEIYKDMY

For the molecule `Nc1ccc(F)cc1F`, the results for the activation in assay [1], in [14] and in assay [15] were -11.6% (inactive), -3.46% (inactive) and -1.13% (inactive), respectively. The result in [2], in [5], in assay [6], in [7] and in assay [9] was inactive. Besides, the max response in assay [3] was -4.23%; in assay [8], -10.9%; in assay [10], -8.47%; in assay [11], 16.2% (inactive). The Potency entry in [4], in [12] and in [13] was “inactive” in each case.
`Cc1c(N)cccc1[N+](=O)[O-]`: the values for the activation in assay [1] and in [14] were -3.4% (inactive) and -0.892% (inactive), respectively. Moreover, the result in assay [2], in [5], in assay [9] and in assay [16] was inactive. Moreover, the max response in [3] is -31.1%; in assay [8], -2.78%; in assay [10], -6.48%; in assay [11], -2.95% (inactive). In addition, the Potency result in [4] and in assay [12] was “inactive” in each case. In addition, the activity change % (negative = inhibition) in [17] was -5.59% (inactive).
On to `O=C(O[C@@H](C(=O)O)[C@@H](OC(=O)c1ccccc1)C(=O)O)c1ccccc1`, for which the figures for the activation in assay [1], in [14] and in assay [15] were -3.12% (inactive), -2.28% (inactive) and 0.306% (inactive), respectively. Further, the outcome in [2], in assay [5], in assay [18] and in [9] was inactive. Besides, the max response was -10.6% in [3], -17.8% in [8], 4.27% in assay [10] and -0.94% (inactive) in [11]. Besides, the Potency result in assay [4] and in assay [12] was “inactive” in each case.
Consider `CN(C)c1cccc(O)c1`, for which the activation is -1.05% (inactive) in [1] and -0.862% (inactive) in assay [15]. The result in assay [2], in assay [5], in assay [6], in [7], in assay [9] and in [16] was inactive. The max response was -10% in [3], -0.228% in assay [8], -1.21% in [10] and 8.46% (inactive) in [11]. The Potency entry in assay [4] and in [12] was “inactive” throughout. Also, in assay [17], the activity change % (negative = inhibition) was 5.73% (inactive).
`c1ccc2c(c1)ccc1ncccc12`: the activation in assay [1] was -5.6% (inactive). The result in assay [2], in [5] and in [9] was inactive. The max response in [3] is 23.6%; in [8], -7.03%; in [10], -6.57%; in assay [11] it was -11.7% (inactive). In addition, the Potency entry in assay [4], in [12] and in assay [13] was “inactive” in each case.
Turning to `O=Nc1ccc(NO)cc1`, the activation was 5.11% (inactive) in assay [1], -5.55% (inactive) in assay [14] and -2.26% (inactive) in [15]. Also, the result in assay [2], in assay [5], in assay [6], in assay [7] and in [16] was inactive. Besides, the max response in assay [3] was -72.9%. Moreover, the Potency was 12.6 µM (active) in assay [4] and 13.3 µM (active) in assay [13]. In addition, in [17], the activity change % (negative = inhibition) was -12.9% (inactive). The Potency entry in assay [12] was “inactive”.
Consider `O=[N+]([O-])c1ccccc1CCO`, for which the activation in [1] was 3.95% (inactive); in [14] it was -1.31% (inactive); in assay [15], -0.881% (inactive). Besides, the result in assay [2], in assay [5], in assay [6], in [7], in [9] and in assay [16] was inactive. Moreover, the max response in assay [3] was -6.01%; in [8], 4.35%; in [10], -5.47%; in assay [11], -8.97% (inactive). The Potency entry in assay [4] and in assay [12] was “inactive” each time. Also, the activity change % (negative = inhibition) in [17] was 2.13% (inactive).
`COCCOC(=O)c1ccccc1C(=O)OCCOC`: the activation is -0.475% (inactive) in assay [1], -1.05% (inactive) in assay [14] and 0.152% (inactive) in assay [15]. Also, the outcome in assay [2], in [5], in [6], in assay [7], in assay [9] and in assay [16] was inactive. Besides, the max response was -2.63% in assay [3], -5.12% in [8], -3.43% in [10] and 23.2% (inactive) in assay [11]. Also, the Potency result in [4] and in assay [13] was “inactive” in each case. The activity change % (negative = inhibition) in assay [17] is 7.4% (inactive).
